# Shown is part of a subset that was picked to be rich in hits.
# Tgondii IFNg = blocks Toxoplasma gondii growth in the presence of IFN-gamma; Toxoplasma gondii growth in IFN-gamma-treated host cells; hits give low values; activity change, negative = inhibition, % (concentration not given with the values); 69,000 compounds, 3.8% hits; in the data active = activity change below about -70%, passing the limit was not always enough;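 note: host cells are HeLa cells infected with Toxoplasma gondii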
# * hit, by the source's call.
SMILES,Tgondii IFNg
O=C(NCc1ccc(F)cc1F)c1c(O)c2cccnc2n(Cc2ccccc2)c1=O,-104.3*
CCOC(=O)c1ccc(NC(=O)c2cc3cccnc3n(Cc3ccc(F)cc3)c2=O)cc1,25.9
O=C(Nc1cc(F)ccc1F)c1c(O)c2cccnc2n(Cc2ccccc2)c1=O,163.8
CC(=O)Nc1cccc(NC(=O)c2cc3cccnc3n(Cc3ccccc3F)c2=O)c1,80.9
Cc1nc2c(c(=O)[nH]1)CC1CCC(C2)N1C(=O)C(C)n1nc(C(F)F)cc1C (configuration not stated),4.5
c1cc2c(c(-c3nccc4occc34)c1)CCNC2,-48.5
O=C(O)CN1C[C@H]2CCN(c3cccnc3)C(=O)[C@H]2C1,-20.4
O=C(Nc1cccc(F)c1)c1cc2cccnc2n(Cc2ccc(F)cc2)c1=O,47.5
O=C(c1cscn1)N1CCN2C[C@H](OCc3ccccn3)C[C@@H]2C1,-1.5
Cc1cccc(CNC(=O)c2c(O)c3cccnc3n(Cc3ccccc3)c2=O)c1,-119.0*
O=C(NCc1ccc(Cl)cc1)c1cc2cccnc2n(Cc2ccc(F)cc2)c1=O,-56.5
O=C(NCc1ccc2c(c1)OCO2)c1c(O)c2cccnc2n(Cc2ccccc2)c1=O,-76.5*
Cc1cccc(CN2CCC3(CC(C(=O)N(C)C(C)C)=NO3)C2)n1 (configuration not stated),0.5
O=C(Nc1ccc2c(c1)OCCO2)c1c(O)c2cccnc2n(Cc2ccccc2)c1=O,211.0
O=C(Nc1cccc(Br)c1)c1cc2cccnc2n(Cc2ccc(F)cc2)c1=O,79.7
O=C(Nc1ccc2c(c1)OCO2)c1c(O)c2cccnc2n(Cc2ccccc2)c1=O,112.9
Cc1noc(C)c1CN1CC[C@H]2[C@@H]1CCN2CC(C)C,0.7
CCN1C[C@@H]2N(c3ncccn3)CCC[C@@]2(C(=O)NCC2CC2)C1,10.5
O=C(Nc1ccc(F)cc1)c1cc2cccnc2n(Cc2ccc(Cl)cc2)c1=O,136.5
COCCNC(=O)C[C@H]1COC[C@H]2CN(Cc3ccncc3)C[C@@H]12,-28.9
COc1ncccc1-c1ccc2c(c1)CNCC2,-3.1
O=C(Nc1ccc(F)cc1F)c1c(O)c2cccnc2n(Cc2ccccc2)c1=O,-21.8

# High-throughput results (PubChem BioAssay)
